Measurements taken from PubChem BioAssay AID2314 (National Center for Advancing Translational Sciences (NCATS), 2010).
Where “and” joins values, the source holds several entries; their conditions need not be identical. Equal entries are not always repeated. Out of some 300,000 compounds screened, about 37,000 (12%) were called active. The full list was thinned out, with actives kept by preference. Values without a mark were called inactive. Cut-off read from the data, not from the text of the source: active = max response mostly above about 13% (no sharp cut-off); inactive = mostly below about 14%.

assay: Cycloheximide Counterscreen for Small Molecule Inhibitors of Shiga Toxin; conditions: cell reporter, cycloheximide protein synthesis inhibition counterscreen; stronger effect = higher value; note: read at 38.3 µM for the half of the compounds with a filed dose; 0% is about no effect

| Structure (SMILES) | max response |
| --- | --- |
| O=S(=O)(Oc1ccccc1C(=S)N1CCOCC1)c1ccc(Cl)cc1 | -1.08% |
| CC1CC(C)CN(CC(=O)N2c3ccccc3CCc3ccccc32)C1 (stereo not given) | -3.85% |
| CN(C)CCNC(=O)c1[nH]nc2c1CCc1ccccc1-2 | 41.8% (active) |
| COc1ccc(NC(=O)CCS(=O)(=O)c2cc3c(cc2Cl)NC(=O)CO3)cc1OC | -10.6% |
| N#Cc1c(Cl)nc(-c2cccnc2)nc1-c1ccccc1 | -2.59% |
| CC(Nc1nc(C(F)(F)F)nc2ccccc12)c1cccs1 (stereo not given) | -5.02% |
| Cc1ccc(N2C(=O)CC(Sc3ncn[nH]3)C2=O)cc1 (stereo not given) | -4.4% |
| COc1ccc(CCNc2nc(C)cc(C)n2)cc1OC | -4.51% |
| COc1cccc(OCCOc2cccc(/C=N/n3cnnc3)c2)c1 | 42.6% (active) |
| C=C(C)CSc1nnc(-c2ccc(C)cc2)n1N | 37.8% (active) |
| CSc1ccc(/C=C/C(=O)NC23CC4CC(CC(C4)C2)C3)cc1 | 49.9% (active) |
| COC(=O)[C@@H](Cc1ccccc1)NC(=O)NCCc1ccccc1 | 6.92% |
| O=C(O)CCC(=O)N(Cc1ccco1)c1nc(-c2ccccc2)cs1 | -1.24% |
| Cc1ccc(-c2nnc(Nc3ccc(C(=O)N(C)C)cc3)c3ccccc23)cc1S(N)(=O)=O | -2.16% |
| COc1ccc(C2Nc3ccccc3C(=O)N2Cc2ccccc2)cc1Cn1nnc2ccccc21 (stereo not given) | -1.8% |
| CCc1ccc(NC(=O)c2ccc(Cn3cc([N+](=O)[O-])cn3)cc2)cc1 | 26.2% (active) |
| Oc1ccccc1-c1cc(-c2ccc(Cl)cc2)n[nH]1 | 29% (active) |
| O=[N+]([O-])c1cc(C(F)(F)F)ccc1NN=C1CCCC1 | -3.4% |
| Cc1ccccc1-c1nc(C#N)c(NCc2ccco2)o1 | 8.49% |
| CCOCCCNC(=O)C1(O)c2cc(Br)ccc2NC(=O)N1c1ccc(C)c(C)c1 (stereo not given) | -2.74% |
| Cc1ccc(C(=O)NC(=S)Nc2ccc(N3CCOCC3)cc2)cc1 | 13.6% |
| COc1cc(CCC(=O)Nc2ccncc2Cl)cc(OC)c1OC | -2.42% |
| CC(=O)NC(CC(=O)Nc1cccc(S(=O)(=O)N2CCCC2)c1)c1ccccc1 (stereo not given) | -2.18% |
| O=C(CSc1nc(-c2ccccc2)cs1)Nc1cccc([N+](=O)[O-])c1 | 39.4% (active) |

| Structure (SMILES) | max response |
| --- | --- |
| O=C(Nc1nccs1)c1cc(S(=O)(=O)N2CCOCC2)c(Cl)cc1Cl | -3.9% |
| O=C(c1nnc(-c2ccc(Cl)cc2)o1)C1CCCC1 | 15.5% (active) |
| CC(C)(C)C(=O)Nc1ccc(C(=O)N/N=C/c2ccccc2OC(=O)c2ccc(Cl)cc2Cl)cc1 | 3.79% |
| Cc1cccc(S(=O)(=O)N2CN(CC3CCCO3)c3nc4ccccc4nc32)c1 (stereo not given) | 12.8% |
| O=C(O)c1cccc(NC(=S)N/N=C/c2c[nH]c3ccccc23)c1 | 19.9% |
| CCC1CCCCN1CCCNC(=O)c1cc2c(Cl)nc3ccccc3c2s1 (stereo not given) | -11.5% |
| COc1ccc(CN(Cc2ccc(OC)cc2)C(=O)c2cccs2)cc1 | 4.04% |
| O=C(NC1CCCCCCC1)c1cccs1 | 34% (active) |
| Cc1onc(C(=O)NCc2ccc(F)cc2)c1[N+](=O)[O-] | 4.59% |
| CCCCSc1nnc2c(n1)OC=Nc1ccccc1-2 | 12.2% |
| CCCCOc1ccc(C(=O)N/C(=C/C=C/c2ccccc2)C(=O)N2CCOCC2)cc1 | -4.3% |
| O=C1CCN(Cc2ccc([N+](=O)[O-])cc2)CCN1[C@H](CO)Cc1ccccc1 | -3.88% |
| Cc1ccc2nc(C)c3c(c2c1)N(c1ccccc1)CC3 | -1.78% |
| CCCN1C2CCCC1CC(NC(=O)NC13CC4CC(CC(C4)C1)C3)C2 (stereo not given) | 0.762% |
| COc1ccc(C(=O)Nc2ccc(C(=O)NCC3CCCO3)cc2)c(OC)c1OC (stereo not given) | -0.955% |
| CC(C)=N/N=C1/NC(=O)C(Cc2ccccc2)S1 (stereo not given) | -3.98% |
| CN(C)c1nc(=Nc2cccc(Cl)c2)ss1 | 24.1% (active) |
| CCOC(=O)N1CCN(C(=O)COCc2cc(-c3ccc4c(c3)OCO4)on2)CC1 | 9.44% |
| CCOc1ccc2[nH]c3nc(SCC(=O)NC4CCCC4)nnc3c2c1 | -2.15% |
| CCOc1cccc(-c2nnc(SCC(=O)NC3CC3)n2C)c1 | 5.85% |
| COC(=O)Cc1ccc(Oc2ncc(C(F)(F)F)cc2Cl)cc1 | 10.3% |
| COc1ccc(C(=O)Nc2sc(C)c(C)c2CN2CCOCC2)cc1 | 80% (active) |
| c1ccc(CSc2nnc(-c3ccco3)n2Cc2ccccc2)cc1 | 27.8% (active) |
| O=C(NC(=S)Nc1ncccn1)c1ccccc1Br | 14.4% (active) |

| Structure (SMILES) | max response |
| --- | --- |
| CCC(=O)Nc1ccc(C(=O)N2CCN(C(=O)c3ccco3)CC2)cc1 | -1.69% |
| CNC(=O)c1c(NC(NC(=O)c2ccco2)C(=O)c2ccc(Cl)cc2)sc2c1CCCC2 (stereo not given) | -2.69% |
| COc1ccc(/C(N)=N/OC(=O)Oc2ccccc2)cc1 | -4.11% |
| FC(F)(F)c1cnc(Oc2ccccc2-c2nnc(-c3ccc(Cl)cc3)o2)c(Cl)c1 | 13.8% (active) |
| CC(C)=CCN1CCN(CCCc2ccccc2)CC1CCO (stereo not given) | -0.846% |
| CC(C)C(=O)N1CCC2(CC1)Oc1ccc(F)cc1C(=O)C21CC(c2ccccc2)=NO1 (stereo not given) | -2.77% |
| CC1CN(C(=O)CCC(=O)NCCCN2CCC(Cc3ccccc3)CC2)c2cc(Cl)ccc2O1 (stereo not given) | -3.45% |
| CCN(CC)CCn1cnc2c1c(=O)[nH]c(=O)n2Cc1ccccc1 | -9.18% |
| O=c1c2c(nc3nc[nH]n13)CCC2 | -2.72% |
| COc1ccc(-c2c3c(=O)n(C)c(=O)n(C)c3cn2NC(C)=O)cc1 | -6.45% |
| COc1cccc(CNC(=O)CCCC(=O)Nc2cccc([N+](=O)[O-])c2)c1 | -3.22% |
| CCOCCCN(C)C1CCN(C(=O)c2oc3ccccc3c2NC(=O)COc2cccc(C)c2)CC1 | -3.98% |
| CCCNC(=O)CCn1nc(-c2ccccc2)c2ccccc2c1=O | -3.01% |
| COc1ccc(NC(=O)CCC(=O)Nc2cc(OC)c(NC(=O)c3ccco3)cc2OC)c(OC)c1 | -4.97% |
| O=C(COc1ccccc1Cl)N1CCCCCCC1 | 4.62% |
| O=C(OCC(O)C(O)COC(=O)c1ccccc1)c1ccccc1 (stereo not given) | -1.94% |
| CCOc1ccc(/C=N/NC(=O)CSc2ccccn2)cc1O | 1.88% |
| COc1ccc(NC(=S)N2CCCC(CO)C2)c(OC)c1 (stereo not given) | -1.58% |
| Cc1c(Cl)cccc1NC(=S)NCC(O)c1ccccc1 (stereo not given) | 7.6% |
| COc1nc(NCc2ccc(Cl)cc2)nc(OC)n1 | 9.12% |
| Cc1ccc2c(c1)C(c1ccccc1)N(C(=O)c1ccc(F)cc1)CC(=O)N2 (stereo not given) | -3.35% |
| Cc1nn2c3ccccc3nc2n(C)c1=O | -2.2% |
| O=C(/C=C/NNC(=O)c1cccc(Br)c1)c1ccccc1 | 22.3% |
| Cn1c(=N)n(CC(O)c2ccccc2)c2ccccc21 (stereo not given) | 70.1% (active) |

| Structure (SMILES) | max response |
| --- | --- |
| O=C(Cc1cccs1)Nc1ccc([N+](=O)[O-])cc1 | -1.6% |
| CCCCCCCCn1c2c(c(=N)c3c1CCC3)CCCC2 | -1.22% |
| COc1ccc(Cc2nc(-c3ccccn3)no2)cc1OC | 33% (active) |
| CCCCn1nc(C(=O)Nc2ccc(S(=O)(=O)Nc3ncccn3)cc2)c2ccccc2c1=O | -8.36% |
| CCOc1ccc(/C=N/Nc2nncc(-c3ccccc3)n2)cc1OC | 5.88% |
| Cc1ccc(S(=O)(=O)c2nc(NCCCn3ccnc3)sc2Cl)cc1 | -2.37% |
| Cn1c(=O)c2c(nc(Br)n2CCSc2nc3ccccc3o2)n(C)c1=O | -1.28% |
| CCOc1ccc(NC(=O)COc2ccc(C(=O)NC3CCCc4ccccc43)cc2OC)cc1 (stereo not given) | -1.56% |
| COC(=O)c1ccc([C@@H](O)[C@H](C)C(=O)CC(=O)OC(C)(C)C)cc1 | 16.5% and 4.37% |
| Cc1ccc(NC(=O)c2csc3c2CCCC3)cc1 | 46.6% (active) |
| Cc1ccc(S(=O)(=O)NCC(=O)Nc2ccc3c(c2)OCCO3)cc1 | 6.27% |
| CC1CCc2c(nc3ncnn3c2Nc2ccc(OC(F)(F)F)cc2)C1 (stereo not given) | 0.841% |
| O=C(CCC(=O)c1cccs1)NC1CCCCCC1 | 21.2% (active) |
| O=C(O)CN1c2cccc3cccc(c23)S1(=O)=O | 8.16% |
| Cc1ccc(C2C(C#N)C(C#N)N3CCCN23)cc1 (stereo not given) | 14.4% |
| CC(CCc1ccccc1)NC(=O)c1ccc(Br)o1 (stereo not given) | 5.6% |
| COc1cc(Br)c(-c2sc(Nc3ccccc3)n[n+]2-c2ccccc2)cc1OC | 1.49% |
| CCn1cc(C(=O)NCCCN2CCCCCC2)c(=O)c2cc(S(=O)(=O)N3CCc4ccccc4C3)ccc21 | -1.21% |
| COc1cc(NC(=O)C2CC(c3ccccc3O)=NO2)c(OC)cc1Cl (stereo not given) | -1.7% |
| N#Cc1ccccc1S(=O)(=O)N1CCN(C(=O)c2cc(-c3ccccc3)nn2-c2ccccc2)CC1 | -0.928% |
| CCOC(=O)c1sc(/N=C/Nc2nc(C)c(C(=O)OCC)s2)nc1C | 10.8% |
| COC(=O)c1c(NC(C)=O)sc(C(=O)Nc2ccccc2OC)c1C | -2% |
| COc1ccc(/C=C/C(=O)Nc2ccc3c(c2)OCCO3)cc1OC | 34.3% (active) |
